Pf apPOL inh – Pf-apPOL inhibitors, biochemical, fluorescence; Plasmodium falciparum apicoplast DNA polymerase (apPOL); Recombinant Pf-apPOL, molecular beacon fluorescence, 1.5 h; inhibition, % at 10 µM; 0.25% of 210,000 active; AID 1794808, 2022
mHTT CaM bind – mutant huntingtin-calmodulin interaction inhibitors – biochemical, AlphaScreen, primary screen | AlphaScreen His-mHTT/GST-CaM binding, luminescence | P42858 | inhibition, % at 15 µM | 3.6% of 190,000 active;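 also: 0% = both proteins with DMSO and 100% = one protein alone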
The depositor's hits bear a star; x = no result shown; ! = not confirmed by another sample. Rows were chosen to be rich in hits. Some 3.5% of all compounds tested hit in one or more screens of this group. Rule as the data show it: active = inhibition above about 50%; inactive = the rest.

SMILES	Pf apPOL inh	mHTT CaM bind
Cc1ccc(C)c(N2CCN(C(=O)c3ccc(-c4nccnc4N(C)C)cc3)CC2)c1	-4	94*
Cc1ccc(NC(=O)C2CC(=O)N(C3CCCCC3)C2)cc1C (stereo not drawn)	-4	3
O=[N+]([O-])c1cc(Br)c2nsnc2c1N1CCCCCC1	x	51*
COc1cc([N+](=O)[O-])ccc1N1C(=O)CC(Sc2ccc(C)cc2)C1=O (stereo not drawn)	0	13
Cc1ccc2[nH]cc(CCNC(=O)CC3CCN(C(=O)C4CCCCC4)CC3)c2c1	-7	86*
O=C(O)c1cc2ncccn2n1	52*	-1
O=C(NC1CCN(c2nnc3ccc(Cl)cn23)CC1)c1cccc(F)c1	-3	6
CC1=NN(C(=O)c2ccc(Cl)cc2)C(O)(c2ccc(Cl)cc2)C1 (stereo not drawn)	2	67*
CC(=O)c1cccc(NC(=O)C2CC(=O)N(c3ccc4c(c3)CCN4C(=O)C3CCC3)C2)c1 (stereo not drawn)	3	0
O=C(NCc1ccc(F)cc1)c1c(O)c2cccc3c2n(c1=O)CC3	-13	3
CCOc1cc(/C=C2/C(=O)ON=C2C)ccc1OCc1ccccc1F	-1	44
Oc1ccccc1N=Cc1c(Cl)cccc1Cl	-5	12
COc1ccc(C(=O)N2CCC(n3c(-c4ccoc4)nc4cccnc43)C2)cc1F (stereo not drawn)	4	63*
Cc1cccc(C2=N[C@@H](Cc3ccccc3)CO2)c1	-11	81*
CC(C)(C)CC(C)(C)N=C1Nc2ccccc2N[C@]12C[C@H]1CCCC(=O)N3CC[C@@H](C2)[C@@H]13	-6	49
Cc1ccccc1CN1C(=O)CSc2ccc(C(=O)NCc3cccnc3)cc21	2	14
O=C1[C@H](Cc2ccccc2)NC/C=C\C[C@@H](c2ccc(Cl)cc2)N1Cc1ccccc1	-3	93*
N=C1S/C(=C\c2cc3c(cc2Cl)OCO3)C(=O)N1c1nccs1	11	11
O=C(CSc1cn(CCNC(=O)c2ccc(F)cc2)c2ccccc12)NCc1ccco1	-4	12
C=CCn1cc(Cl)ccc1=NC=C(C#N)C#N	x	-9
COC(CNC(=O)c1cnn2c(C)c(Cc3ccccc3)c(C)nc12)OC	-4	13
O=C(Nc1ccccc1)N1CCc2[nH]cnc2C1c1ccncc1 (stereo not drawn)	1	1
CC(C)c1cc(C(=O)N2CCN(C(C)C)CC2)nc2ccnn12	-2	3
CSc1cccc(NC(=O)COC(=O)c2cc(C(C)=O)n3ccccc23)c1	-1	7
O=[N+]([O-])c1ccc2nc(SCc3c[nH]c4ccccc34)sc2c1	-9	58*
SMILES	Pf apPOL inh	mHTT CaM bind
Cc1cc(NCC(O)c2ccc([N+](=O)[O-])cc2)nc(-n2nc(C)cc2C)n1 (stereo not drawn)	-2	97*
Cc1cc(C(=O)Nc2cccc(OC(C)C)c2)c(C)o1	-5	51*
CCC[C@H]1[C@@H](OC(=O)NCc2ccc(C(F)(F)F)cc2)CC[C@@]23CCCN2C(=O)CCC[C@@H]13	-19	78*
CCN1C(=O)c2cccc3c(NC(=O)COc4ccc(Cl)cc4)ccc1c23	-6	52*
COc1ccc(-c2cc(C(F)(F)F)n3nc(C(=O)O)c(Cl)c3n2)cc1OC	2	83*
Cc1ccc(C(=O)Nc2c3c(nn2C(C)(C)C)CS(=O)(=O)C3)cc1	88*	3
Cc1ccc(NC(=O)C2CCN(c3cc(=O)n(C)c(=O)n3C)CC2)cc1	-5	35
O=C(c1ccccc1)N1CCC(CCNS(=O)(=O)c2ccc(F)c(Cl)c2)CC1	1	22
CC(=O)c1cccc(NC(=O)c2cc(Cl)ccc2Cl)c1	1	-26
CCn1c(-c2ccc(OC)c(F)c2)csc1=Nc1ccccc1	-3	72*
Cc1nn(-c2ccc(Cl)cc2)c2nc(N3CCCC(C(=O)NC4CCCC4)C3)sc12 (stereo not drawn)	7	-6
N#Cc1cccc(C(=O)Cc2cccc(Oc3ccccc3)c2)c1	56*	x
Cn1nc(C(=O)NCc2ccc3c(c2)OCO3)c2c1CCN(C(=O)Cc1cccs1)C2	-5	54*
CCc1nc2c(NC(=O)CCc3cccc(OC)c3)cccn2n1	-2	13
Cc1cc(OCC(=O)Nc2cccc(C)c2C)nc(N2CCC(C)CC2)n1	2	0
Cc1ccccc1-c1cc(-c2ccccc2O)n[nH]1	-4	52*
CC(=O)N1CCC(n2c(C)nc(C(=O)Nc3ccc4c(c3)OCO4)c2C)CC1	-6	28
CC1=NN(c2ccccc2)C(=O)/C1=C/c1ccccc1	-5	17
Cc1ccc(N(C(=O)Cn2nnnc2N)C2(C(=O)Nc3ccccc3C)CCCCC2)cc1	29	17
COCCN1C(=O)c2ccccc2C(C(=O)O)C1c1cn(C)c2ccccc12 (stereo not drawn)	4	1
Cc1ccc(C(=O)N/C(=C/c2ccco2)C(=O)NCCc2ccccn2)cc1C	-3	11
Cc1ccnc(SCC(=O)N2c3ccccc3CCc3ccccc32)n1	1	7
COc1ccc(C)cc1NCc1ccncc1	-2	13
CC1=NN(c2ccccc2)C(=O)/C1=C/c1ccc([N+](=O)[O-])cc1	-3	33
COc1ccccc1NC(=O)CN(c1ccc(C)cc1C)S(C)(=O)=O	-3	0
SMILES	Pf apPOL inh	mHTT CaM bind
O=C1NC(c2ccc(-c3ccc(F)cc3)o2)Nc2sc3c(c21)CCCC3 (stereo not drawn)	19	63*
CCN1CCN(C/C=C/c2ccc(N(C)C)cc2)CC1	-2	32
CNC(=O)C(C1CCCC1)N1CCN(C(=O)c2cccc(Cl)c2)CC1 (stereo not drawn)	0	3
O=C(NCCOc1ccc(F)cc1)c1cc(C2CC2)on1	-37	-24
CC(C)c1c(C(=O)N2CCN(C)CC2)c(C2CC2)nn1-c1ccccc1	-1	5
CC1(C)CC(=O)C2=C(C1)N=C1c3ccccc3C(=O)C1C2c1ccc(O)c(O)c1 (stereo not drawn)	12	48
CCC(=O)Oc1ccc2c(=O)c(-c3ccc(Br)cc3)c(C)oc2c1	7	1
CC(C(=O)NCc1ccccn1)N1CCN(c2ccccc2Cl)CC1 (stereo not drawn)	-24	75*
Cn1cc(CC(=O)Nc2ccc3cn[nH]c3c2)c2ccccc21	3	12
CC1CCN(c2ncc3c(n2)CCN(Cc2ccc(Br)cc2)C3)CC1	-7	54*
O=C(ON=Cc1ccccc1OC(F)(F)F)c1c(F)cccc1Cl	-1	x
Cc1cc(C)nc(Nc2nc3ccccc3[nH]2)n1	-1	0
CCCC(=O)NC(c1ccc(C)cc1)c1cc(Cl)c2cccnc2c1O (stereo not drawn)	-1	29
O=C(O)CN1C(=O)/C(=C\c2ccco2)SC1=S	x	3
COc1ccc(-c2nnc(NC(=O)CS(=O)(=O)c3ccc(F)cc3)o2)c(OC)c1	4	32
COCC(C)NC(=O)c1cc(-c2ccc(OC)cc2)on1 (stereo not drawn)	-9	-7
O=C(COc1ccccc1[N+](=O)[O-])Nc1ccc(N2CCCC2)cc1	54*	34
Clc1[nH]nc2ccccc12	x	-8

Compound activity (PubChem)
